# About 83,000 compounds went through this panel and 20% of them were active in at least one assay; those are over-represented in the sample as a whole.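 Each cell line was grown in a 96-well plate and treated with one concentration of compound for 48 hours. Values below 10 were considered active.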 Unmarked numbers belong to inactive results. The source made the active and inactive calls.
# Legend:
# Assay in all cases: NCI-60 one-dose screen, 48 h (100 = growth as untreated, 0 = no growth, -100 = all killed)
# Settings in all cases: 10 µM unless noted
# [1] = tested on: SK-MEL-2 melanoma
# [2] = tested on: EKVX NSCLC
# [3] = tested on: SN12C renal
# [4] = tested on: UO-31 renal
# [5] = tested on: TK-10 renal
# [6] = tested on: ACHN renal
# [7] = tested on: CAKI-1 renal
# [8] = tested on: A498 renal
# [9] = tested on: CCRF-CEM leukemia
# [10] = tested on: MOLT-4 leukemia
# [11] = tested on: RPMI-8226 leukemia
# [12] = tested on: OVCAR-8 ovarian
# [13] = tested on: OVCAR-5 ovarian
# [14] = tested on: SK-OV-3 ovarian
# [15] = tested on: IGROV1 ovarian
# [16] = tested on: OVCAR-3 ovarian
# [17] = tested on: HS 578T breast
# [18] = tested on: NCI/ADR-RES ovarian
# [19] = tested on: OVCAR-4 ovarian
SMILES,growth [1],growth [2],growth [3],growth [4],growth [5],growth [6],growth [7],growth [8],growth [9],growth [10],growth [11],growth [12],growth [13] [%],growth [14],growth [15],growth [16],growth [17],growth [18],growth [19]
COc1ccc(-c2cc(-c3cc(OC)c(OC)c(OC)c3)c(C#N)c(N3CCOCC3)n2)cc1O,68.2%,59.8%,60.1%,56.8%,73.3%,66.7%,51.5%,74.8%,42.8%,55.4%,-23.8% (active),56.3%,20.5,81.2%,59.3%,27.4%,41.7%,-51.5% (active),
O=C(Nc1ccccc1-c1nc2ccccc2c(=O)[nH]1)c1cc2ccccc2[nH]1,96.4%,78.9%,94.7%,63.6%,111%,86.7%,81.8%,119%,97.4%,95.6%,98%,87.4%,,78.4%,69.2%,102%,85.8%,98.1%,105%
COc1cccc(/C=C/C(=O)c2c(C)nc3ccccc3c2/C=C/c2ccc(C)cc2)c1OC,77.2%,80.8%,52.1%,54.3%,118%,52.9%,57%,73.8%,16.6%,11.3%,8.55% (active),,67.5,84.8%,36.4%,52.4%,68.3%,40.6%,56.6%
O=c1c2cc(F)ccc2sc2c(NCCCN3CCCC3)nc3ccccc3c12,85.4%,53.5%,42.3%,15.1%,57.9%,41.8%,30.4%,46.6%,29%,-14.5% (active),,55.6%,70.3,88.9%,15.1%,29.3%,43.8%,67.5%,48.7%
Cc1ccccc1NC(=O)N/C(N)=N/c1nc(C)c(C)s1,53.9%,55%,39.7%,54.9%,70.3%,46.5%,31.1%,-17.7% (active),13.3%,30.1%,6% (active),30.8%,41.4,45.2%,36.2%,-1.03% (active),23.6%,9.02% (active),
Clc1ccc(-c2c3ccc(=[N+]4CCCCC4)cc-3oc3cc(N4CCCCC4)ccc23)cc1,-77.4% (active),-66.7% (active),-79.1% (active),-83.9% (active),-94.8% (active),-94.4% (active),-75.2% (active),-97.5% (active),0.54% (active),-32.1% (active),-41.9% (active),-50.6% (active),,-95.8% (active),-77% (active),-98.3% (active),-26.1% (active),-65.7% (active),
NC(=O)c1ccc[n+]([C@@H]2O[C@H](COP(=O)([O-])OP(=O)(O)OC[C@H]3O[C@@H](n4cnc5c(N)ncnc54)[C@H](O)[C@@H]3O)[C@@H](O)[C@H]2O)c1,137%,106%,107%,105%,120%,106%,98.3%,97.2%,95.4%,108%,97.6%,,107,113%,109%,107%,107%,99.2%,
O=C(NCCc1ccc(O)c(O)c1)C12CC3CC(CC(C3)C1)C2,66.7%,111%,96.7%,66.2%,90.3%,90.7%,51.5%,101%,23.7%,72.9%,22.5%,95.6%,,86.7%,56.1%,86%,83.3%,61.1%,87.3%
CCN(CC)c1ccc2nc3c4ccccc4c(=NC(=O)c4ccccc4-c4c5ccc(N(CC)CC)cc5[o+]c5cc(N(CC)CC)ccc45)cc-3oc2c1,41.7%,54.6%,64%,32.6%,74.6%,73.6%,55.2%,86.9%,24.4%,-23.9% (active),1.89% (active),43.8%,73,78.9%,-66.6% (active),-50.1% (active),63.3%,51.5%,
CCCCN(CCCC)CC(C)(C)C(O)c1ccc(OC)c2ccccc12 (stereo not given),76.7%,44%,46.7%,34.1%,51.4%,56.5%,23.1%,59.3%,50%,27.6%,4.33% (active),74.2%,,79.1%,-13.4% (active),-11.9% (active),55.7%,49.3%,56.7%
Cc1ccc(NS(=O)(=O)c2ccc3c(c2)C2OCCC2C(c2ccc(C(=O)C(C)C)cc2)N3)cc1C (stereo not given),72.9%,24.7%,52.3%,25.7%,63.5%,32.3%,45.5%,40.1%,60.3%,31.1%,,58.1%,60.6,59.3%,56.9%,59.6%,81.7%,41.9%,34.6%
COc1ccc(-c2nc(SCCC(C)C)nc(N/N=C\c3ccccc3O)c2C#N)cc1,103%,101%,81.2%,86.7%,101%,73.5%,73.9%,95.8%,66.3%,90.2%,,75.4%,99.7,87.6%,86.7%,78.8%,63.2%,84.2%,4.04% (active)
COc1cc(C2CC(c3ccc(Nc4ccnc5cc(Cl)ccc45)cc3)=NN2C=O)cc(OC)c1OC (stereo not given),97.4%,76.7%,86.7%,61.9%,92.8%,87.5%,86.7%,93.2%,58%,43.1%,21.3%,74%,,86.8%,106%,2.55% (active),26.2%,73.4%,
COc1cc(C2CC(=O)Nc3c2c(C)nn3-c2nc3ccccc3[nH]2)cc2c1OCC(=O)N2 (stereo not given),68.1%,79.3%,76.3%,51.9%,87.3%,70.4%,95.1%,21.4%,12.7%,-20.1% (active),74.1%,,101,28.6%,60.4%,13.6%,26.7%,93.2%,
O=C(Nc1cccc2c(O)c(N=Nc3ccc(S(=O)(=O)Nc4nccs4)cc3)cc(N=Nc3ccc(S(=O)(=O)Nc4nccs4)cc3)c12)C(Cl)Cl,52.6%,90.5%,111%,68.3%,122%,57.4%,76.8%,85%,72.5%,153%,-10.9% (active),59.1%,112,107%,,35.9%,56.4%,101%,
O=C(CSc1nnc(-c2ccc(NC(=O)c3cccnc3)cc2)o1)N[C@@H](Cc1ccc(O)cc1)C(=O)O,99.8%,110%,94.4%,85.1%,106%,98.6%,92.4%,117%,96.6%,99.8%,,99.8%,106,101%,102%,120%,96.9%,104%,120%
O=C1Nc2ccccc2/C1=C/c1cn(C(=O)c2c(Cl)cccc2Cl)c2ccccc12,39.9%,81.5%,56.1%,50.7%,90.7%,43.6%,18.7%,52.5%,70.5%,43.9%,51.8%,,,71.8%,25.8%,43%,64.7%,57.7%,50.4%
